Experimental data reported in PMC7862700, “An all-to-all approach to the identification of sequence-specific readers for epigenetic DNA modifications on cytosine”.

Experiments:
Assay in all cases: DAPPL (digital affinity profiling via proximity ligation, sequencing); 10 mM Tris-HCl pH 7.5, 50 mM NaCl, 1 mM DTT, 4% glycerol, room temperature, 30 min; GST-TFs on glutathione beads, 16-mer random dsDNA library, 0.1% formaldehyde crosslink after washing; high values mean tight binding
FLI1 = molecular target: T1, FLI1 (Homo sapiens, UniProt Q01543 1-452); conditions: protein: recombinant; tags: N-terminal GST; dsDNA, one strand shown
T1 sequence: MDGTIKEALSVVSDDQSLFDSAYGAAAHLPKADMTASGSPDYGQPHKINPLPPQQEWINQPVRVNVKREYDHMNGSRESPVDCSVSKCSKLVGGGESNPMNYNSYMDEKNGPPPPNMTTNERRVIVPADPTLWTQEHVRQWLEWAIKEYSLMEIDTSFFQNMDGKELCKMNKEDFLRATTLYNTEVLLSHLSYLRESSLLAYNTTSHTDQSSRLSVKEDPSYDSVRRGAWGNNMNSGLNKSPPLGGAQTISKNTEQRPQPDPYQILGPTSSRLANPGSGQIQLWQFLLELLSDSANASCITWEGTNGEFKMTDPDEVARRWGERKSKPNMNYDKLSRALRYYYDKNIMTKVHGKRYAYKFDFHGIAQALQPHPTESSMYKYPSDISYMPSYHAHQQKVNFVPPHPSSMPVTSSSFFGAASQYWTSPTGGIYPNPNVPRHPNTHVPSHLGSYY
Summary of the method: (§1)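 A tag-only sample was pooled with DNA-barcoded human transcription factors that had been expressed in yeast as GST fusions and captured on glutathione beads. The pools were incubated for 30 min at room temperature with 200 nmole of a random double-stranded 16-mer DNA library in Tris/NaCl/DTT/glycerol buffer, then washed, crosslinked with 0.1% formaldehyde, proximity-ligated (BsaI/T4 ligase, 1 h, 37 °C), PCR-amplified and sequenced on an Illumina NextSeq500. Binding signal is each hexamer's read frequency for a factor divided by its frequency for the tag-only sample.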

ELK1 = molecular target: T2, ELK1 (Homo sapiens, UniProt P19419 1-428); conditions: protein: recombinant; tags: N-terminal GST; dsDNA, one strand shown
T2 sequence: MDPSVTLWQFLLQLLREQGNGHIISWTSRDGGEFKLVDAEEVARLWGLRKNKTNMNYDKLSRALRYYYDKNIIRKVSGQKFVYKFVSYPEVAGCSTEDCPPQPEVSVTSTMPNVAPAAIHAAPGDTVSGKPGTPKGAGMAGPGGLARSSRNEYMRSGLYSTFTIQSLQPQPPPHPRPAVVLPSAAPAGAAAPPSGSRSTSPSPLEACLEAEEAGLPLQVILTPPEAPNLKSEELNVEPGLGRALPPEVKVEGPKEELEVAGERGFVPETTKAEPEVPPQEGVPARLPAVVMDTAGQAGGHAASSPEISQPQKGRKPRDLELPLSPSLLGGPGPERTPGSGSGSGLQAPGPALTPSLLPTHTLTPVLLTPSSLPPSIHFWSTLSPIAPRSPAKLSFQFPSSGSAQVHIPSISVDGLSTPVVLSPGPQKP
Summary of the method: as §1

GABPA = molecular target: T3, GABPA (Homo sapiens, UniProt Q06546 1-454); conditions: protein: recombinant; tags: N-terminal GST; dsDNA, one strand shown
T3 sequence: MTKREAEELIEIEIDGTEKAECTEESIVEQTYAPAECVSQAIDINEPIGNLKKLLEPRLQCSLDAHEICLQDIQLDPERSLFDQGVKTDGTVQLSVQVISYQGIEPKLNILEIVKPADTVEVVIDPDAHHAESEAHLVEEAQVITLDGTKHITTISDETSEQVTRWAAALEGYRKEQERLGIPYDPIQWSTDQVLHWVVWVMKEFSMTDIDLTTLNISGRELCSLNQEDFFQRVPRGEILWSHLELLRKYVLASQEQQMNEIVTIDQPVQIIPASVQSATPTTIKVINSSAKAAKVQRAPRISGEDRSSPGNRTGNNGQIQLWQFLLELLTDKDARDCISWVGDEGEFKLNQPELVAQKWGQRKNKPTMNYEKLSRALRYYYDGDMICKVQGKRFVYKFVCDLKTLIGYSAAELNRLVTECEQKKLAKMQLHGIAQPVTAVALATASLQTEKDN
Summary of the method: as §1

ERG = molecular target: T4, ERG (Homo sapiens, UniProt P11308 1-479); conditions: protein: recombinant; tags: N-terminal GST; dsDNA, one strand shown
T4 sequence: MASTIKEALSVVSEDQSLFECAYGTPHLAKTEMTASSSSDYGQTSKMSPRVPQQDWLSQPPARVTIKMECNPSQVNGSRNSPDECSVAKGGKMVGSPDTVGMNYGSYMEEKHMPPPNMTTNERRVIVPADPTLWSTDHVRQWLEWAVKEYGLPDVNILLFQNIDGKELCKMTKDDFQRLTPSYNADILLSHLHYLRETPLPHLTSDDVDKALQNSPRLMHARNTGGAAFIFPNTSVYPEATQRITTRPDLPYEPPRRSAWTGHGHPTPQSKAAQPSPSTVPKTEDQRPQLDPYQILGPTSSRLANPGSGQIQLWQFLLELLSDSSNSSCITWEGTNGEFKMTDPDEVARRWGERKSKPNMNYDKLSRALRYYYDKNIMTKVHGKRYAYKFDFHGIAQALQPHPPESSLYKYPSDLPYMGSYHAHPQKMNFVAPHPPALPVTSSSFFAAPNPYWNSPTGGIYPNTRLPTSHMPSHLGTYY
Summary of the method: as §1

ELF1 = ELF1 (Homo sapiens, UniProt P32519 1-619); conditions: protein: recombinant; tags: N-terminal GST; dsDNA, one strand shown
Chain of ELF1 (P32519 whole entry): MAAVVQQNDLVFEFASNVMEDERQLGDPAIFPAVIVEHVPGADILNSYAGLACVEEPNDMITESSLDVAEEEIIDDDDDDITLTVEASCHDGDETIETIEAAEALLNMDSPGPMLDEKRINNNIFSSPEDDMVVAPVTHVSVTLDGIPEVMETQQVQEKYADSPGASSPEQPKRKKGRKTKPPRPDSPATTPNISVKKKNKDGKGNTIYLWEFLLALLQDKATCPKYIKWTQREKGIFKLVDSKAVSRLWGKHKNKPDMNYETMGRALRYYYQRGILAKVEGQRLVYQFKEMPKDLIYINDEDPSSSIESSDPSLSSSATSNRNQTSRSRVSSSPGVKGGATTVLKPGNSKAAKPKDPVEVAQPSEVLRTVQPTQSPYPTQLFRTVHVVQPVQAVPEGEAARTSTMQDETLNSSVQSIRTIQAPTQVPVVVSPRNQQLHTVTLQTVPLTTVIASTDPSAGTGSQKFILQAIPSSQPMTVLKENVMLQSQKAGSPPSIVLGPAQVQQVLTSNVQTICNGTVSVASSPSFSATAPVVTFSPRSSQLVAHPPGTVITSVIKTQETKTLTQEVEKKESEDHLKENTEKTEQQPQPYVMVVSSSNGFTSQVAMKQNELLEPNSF
Summary of the method: as §1

EHF = molecular target: T5, EHF (Homo sapiens, UniProt Q9NZC4 1-300); conditions: protein: recombinant; tags: N-terminal GST; dsDNA, one strand shown
T5 sequence: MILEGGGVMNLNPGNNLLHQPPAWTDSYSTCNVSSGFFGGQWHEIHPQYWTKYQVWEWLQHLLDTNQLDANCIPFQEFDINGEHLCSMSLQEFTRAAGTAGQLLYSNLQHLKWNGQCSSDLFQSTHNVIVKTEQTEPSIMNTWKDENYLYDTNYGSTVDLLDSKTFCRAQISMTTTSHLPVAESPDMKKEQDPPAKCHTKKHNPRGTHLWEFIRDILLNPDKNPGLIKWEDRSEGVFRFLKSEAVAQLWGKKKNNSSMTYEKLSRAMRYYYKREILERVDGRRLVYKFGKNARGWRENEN
Summary of the method: as §1

SPI1 = SPI1 (Homo sapiens, UniProt P17947 1-270); conditions: protein: recombinant; tags: N-terminal GST; dsDNA, one strand shown
Summary of the method: as §1

SPIB = SPIB (Homo sapiens, UniProt Q01892 1-262); conditions: protein: recombinant; tags: N-terminal GST; dsDNA, one strand shown
Chain of SPIB (Q01892 whole entry): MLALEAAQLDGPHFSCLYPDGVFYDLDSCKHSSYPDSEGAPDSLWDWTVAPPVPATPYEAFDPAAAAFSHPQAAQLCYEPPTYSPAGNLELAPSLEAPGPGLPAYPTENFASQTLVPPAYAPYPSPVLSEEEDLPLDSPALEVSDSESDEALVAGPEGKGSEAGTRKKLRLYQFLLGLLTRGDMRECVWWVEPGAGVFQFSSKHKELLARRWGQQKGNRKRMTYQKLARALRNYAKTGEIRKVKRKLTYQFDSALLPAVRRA
Summary of the method: as §1

ELK3 = molecular target: T6, ELK3 (Homo sapiens, UniProt P41970 1-407); conditions: protein: recombinant; tags: N-terminal GST; dsDNA, one strand shown
T6 sequence: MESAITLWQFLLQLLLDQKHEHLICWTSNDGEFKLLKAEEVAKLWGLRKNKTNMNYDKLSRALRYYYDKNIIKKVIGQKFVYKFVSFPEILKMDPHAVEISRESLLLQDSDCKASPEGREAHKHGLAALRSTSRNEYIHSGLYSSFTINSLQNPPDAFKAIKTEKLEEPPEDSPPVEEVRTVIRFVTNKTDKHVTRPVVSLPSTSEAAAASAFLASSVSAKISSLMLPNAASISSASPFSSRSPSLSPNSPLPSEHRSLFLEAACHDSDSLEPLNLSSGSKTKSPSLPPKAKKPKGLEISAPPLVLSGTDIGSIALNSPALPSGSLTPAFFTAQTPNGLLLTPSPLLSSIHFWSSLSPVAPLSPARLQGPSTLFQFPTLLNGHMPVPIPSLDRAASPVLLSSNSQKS
Summary of the method: as §1

FEV = molecular target: T7, FEV (Homo sapiens, UniProt Q99581 1-238); conditions: protein: recombinant; tags: N-terminal GST; dsDNA, one strand shown
T7 sequence: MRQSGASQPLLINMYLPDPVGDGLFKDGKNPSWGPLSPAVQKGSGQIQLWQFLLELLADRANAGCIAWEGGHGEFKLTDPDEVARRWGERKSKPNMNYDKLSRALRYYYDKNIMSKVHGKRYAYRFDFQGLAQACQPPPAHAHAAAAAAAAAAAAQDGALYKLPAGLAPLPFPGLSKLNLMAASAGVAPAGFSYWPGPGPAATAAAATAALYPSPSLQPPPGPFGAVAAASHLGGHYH
Summary of the method: as §1

ETV5 = ETV5 (Homo sapiens, UniProt P41161 1-510); conditions: protein: recombinant; tags: N-terminal GST; dsDNA, one strand shown
Chain of ETV5 (P41161 whole entry): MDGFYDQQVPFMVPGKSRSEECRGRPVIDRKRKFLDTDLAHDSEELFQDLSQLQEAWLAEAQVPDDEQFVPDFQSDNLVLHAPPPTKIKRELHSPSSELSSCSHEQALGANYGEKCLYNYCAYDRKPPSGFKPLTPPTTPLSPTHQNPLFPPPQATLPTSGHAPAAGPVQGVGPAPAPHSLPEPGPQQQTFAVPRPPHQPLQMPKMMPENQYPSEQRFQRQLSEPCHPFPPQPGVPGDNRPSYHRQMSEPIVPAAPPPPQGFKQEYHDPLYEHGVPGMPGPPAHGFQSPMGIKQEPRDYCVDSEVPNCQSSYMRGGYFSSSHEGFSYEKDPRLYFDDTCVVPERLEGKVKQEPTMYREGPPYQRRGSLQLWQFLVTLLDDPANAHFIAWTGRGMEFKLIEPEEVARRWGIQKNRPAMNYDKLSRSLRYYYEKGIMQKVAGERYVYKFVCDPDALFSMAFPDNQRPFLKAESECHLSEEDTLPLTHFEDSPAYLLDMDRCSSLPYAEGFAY
Summary of the method: as §1

HSF1 = HSF1 (Homo sapiens, UniProt Q00613 1-529); conditions: protein: recombinant; tags: N-terminal GST; chain copies: 3; dsDNA, one strand shown
Chain of HSF1 (Q00613 whole entry): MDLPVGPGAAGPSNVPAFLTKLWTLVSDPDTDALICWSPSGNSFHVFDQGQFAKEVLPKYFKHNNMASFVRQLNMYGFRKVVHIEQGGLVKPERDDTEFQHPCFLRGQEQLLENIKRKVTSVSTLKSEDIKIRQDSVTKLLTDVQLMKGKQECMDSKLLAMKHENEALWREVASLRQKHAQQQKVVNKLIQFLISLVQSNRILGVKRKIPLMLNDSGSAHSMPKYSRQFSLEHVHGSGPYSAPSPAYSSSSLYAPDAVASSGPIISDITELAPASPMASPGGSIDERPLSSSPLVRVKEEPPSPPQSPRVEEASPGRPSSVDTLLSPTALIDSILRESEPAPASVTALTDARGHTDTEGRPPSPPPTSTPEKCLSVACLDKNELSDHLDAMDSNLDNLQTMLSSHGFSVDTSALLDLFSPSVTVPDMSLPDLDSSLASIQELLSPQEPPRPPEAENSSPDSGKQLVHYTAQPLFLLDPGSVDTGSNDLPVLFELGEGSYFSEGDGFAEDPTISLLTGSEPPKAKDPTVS
Summary of the method: as §1

SPIC = molecular target: T8, SPIC (Homo sapiens, UniProt Q8N5J4 1-248); conditions: protein: recombinant; tags: N-terminal GST; dsDNA, one strand shown
T8 sequence: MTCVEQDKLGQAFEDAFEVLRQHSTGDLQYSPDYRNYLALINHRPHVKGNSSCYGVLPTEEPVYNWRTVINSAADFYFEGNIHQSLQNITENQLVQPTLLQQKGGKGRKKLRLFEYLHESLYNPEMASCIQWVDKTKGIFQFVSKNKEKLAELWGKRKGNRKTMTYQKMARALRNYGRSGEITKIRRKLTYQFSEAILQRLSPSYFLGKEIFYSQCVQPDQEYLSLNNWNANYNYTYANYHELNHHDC
Summary of the method: as §1

ELF4 = ELF4 (Homo sapiens, UniProt Q99607 1-663); conditions: protein: recombinant; tags: N-terminal GST; dsDNA, one strand shown
Chain of ELF4 (Q99607 whole entry): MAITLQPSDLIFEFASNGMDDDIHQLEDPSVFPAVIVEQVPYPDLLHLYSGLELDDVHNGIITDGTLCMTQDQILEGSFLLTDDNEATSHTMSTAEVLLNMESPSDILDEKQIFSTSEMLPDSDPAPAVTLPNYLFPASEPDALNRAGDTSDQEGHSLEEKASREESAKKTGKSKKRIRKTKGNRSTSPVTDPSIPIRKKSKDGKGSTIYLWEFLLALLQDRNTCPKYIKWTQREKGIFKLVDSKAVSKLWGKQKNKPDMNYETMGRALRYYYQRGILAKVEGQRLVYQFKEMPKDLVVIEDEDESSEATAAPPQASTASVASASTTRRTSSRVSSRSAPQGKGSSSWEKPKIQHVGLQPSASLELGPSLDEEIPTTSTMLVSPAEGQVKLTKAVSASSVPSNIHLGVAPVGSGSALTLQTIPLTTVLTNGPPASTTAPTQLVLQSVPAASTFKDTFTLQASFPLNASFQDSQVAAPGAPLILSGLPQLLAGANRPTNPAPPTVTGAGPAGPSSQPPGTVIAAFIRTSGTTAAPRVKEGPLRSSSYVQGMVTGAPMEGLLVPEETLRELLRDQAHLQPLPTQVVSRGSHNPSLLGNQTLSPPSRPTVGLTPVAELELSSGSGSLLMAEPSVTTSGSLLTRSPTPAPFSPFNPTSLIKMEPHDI
Summary of the method: as §1

ELK4 = molecular target: T9, ELK4 (Homo sapiens, UniProt P28324-2 1-405); conditions: protein: recombinant; tags: N-terminal GST; dsDNA, one strand shown
T9 sequence: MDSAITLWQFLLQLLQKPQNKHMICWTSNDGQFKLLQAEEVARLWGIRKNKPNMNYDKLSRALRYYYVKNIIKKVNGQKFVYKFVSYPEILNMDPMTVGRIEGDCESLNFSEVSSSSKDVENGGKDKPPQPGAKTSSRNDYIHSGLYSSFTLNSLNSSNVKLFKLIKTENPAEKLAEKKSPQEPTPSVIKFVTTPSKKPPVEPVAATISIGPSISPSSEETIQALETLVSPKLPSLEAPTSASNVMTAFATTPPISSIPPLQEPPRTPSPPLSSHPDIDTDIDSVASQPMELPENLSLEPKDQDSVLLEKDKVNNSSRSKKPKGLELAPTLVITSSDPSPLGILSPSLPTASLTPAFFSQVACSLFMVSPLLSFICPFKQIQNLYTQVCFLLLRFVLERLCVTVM
Summary of the method: as §1

ETV2 = molecular target: T10, ETV2 (Homo sapiens, UniProt O00321 1-342); conditions: protein: recombinant; tags: N-terminal GST; dsDNA, one strand shown
T10 sequence: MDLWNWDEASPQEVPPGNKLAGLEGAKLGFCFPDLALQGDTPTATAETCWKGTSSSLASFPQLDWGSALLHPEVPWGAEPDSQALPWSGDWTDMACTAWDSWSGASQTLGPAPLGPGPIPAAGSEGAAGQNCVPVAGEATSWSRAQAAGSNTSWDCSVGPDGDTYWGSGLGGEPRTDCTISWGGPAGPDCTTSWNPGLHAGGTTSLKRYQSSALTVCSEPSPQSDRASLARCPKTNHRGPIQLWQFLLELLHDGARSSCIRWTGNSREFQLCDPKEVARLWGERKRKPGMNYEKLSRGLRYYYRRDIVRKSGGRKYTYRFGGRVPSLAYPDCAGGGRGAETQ
Summary of the method: as §1

ELF3 = molecular target: T11, ELF3 (Homo sapiens, UniProt P78545 1-371); conditions: protein: recombinant; tags: N-terminal GST; dsDNA, one strand shown
T11 sequence: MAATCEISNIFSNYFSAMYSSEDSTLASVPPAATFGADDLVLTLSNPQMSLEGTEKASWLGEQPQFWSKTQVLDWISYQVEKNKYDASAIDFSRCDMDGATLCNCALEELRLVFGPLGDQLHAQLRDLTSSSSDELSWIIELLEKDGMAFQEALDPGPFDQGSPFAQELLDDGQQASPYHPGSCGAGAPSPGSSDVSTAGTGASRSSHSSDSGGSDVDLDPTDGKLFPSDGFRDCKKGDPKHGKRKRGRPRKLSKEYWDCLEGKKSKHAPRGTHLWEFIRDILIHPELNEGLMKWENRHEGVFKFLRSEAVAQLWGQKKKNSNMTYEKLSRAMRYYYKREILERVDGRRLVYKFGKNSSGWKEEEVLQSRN
Summary of the method: as §1

CRX = CRX (Homo sapiens, UniProt O43186 1-299); conditions: protein: recombinant; tags: N-terminal GST; dsDNA, one strand shown
Chain of CRX (O43186 whole entry): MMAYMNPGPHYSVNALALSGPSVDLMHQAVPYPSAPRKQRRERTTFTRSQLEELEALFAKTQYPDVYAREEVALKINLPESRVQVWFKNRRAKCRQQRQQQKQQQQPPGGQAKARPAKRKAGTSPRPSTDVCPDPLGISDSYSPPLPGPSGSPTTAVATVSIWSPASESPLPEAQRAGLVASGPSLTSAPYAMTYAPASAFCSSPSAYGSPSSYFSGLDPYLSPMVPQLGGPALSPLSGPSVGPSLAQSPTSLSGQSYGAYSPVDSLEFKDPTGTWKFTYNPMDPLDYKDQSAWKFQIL
Summary of the method: as §1

ETV1 = ETV1 (Homo sapiens, UniProt P50549 1-477); conditions: protein: recombinant; tags: N-terminal GST; dsDNA, one strand shown
Chain of ETV1 (P50549 whole entry): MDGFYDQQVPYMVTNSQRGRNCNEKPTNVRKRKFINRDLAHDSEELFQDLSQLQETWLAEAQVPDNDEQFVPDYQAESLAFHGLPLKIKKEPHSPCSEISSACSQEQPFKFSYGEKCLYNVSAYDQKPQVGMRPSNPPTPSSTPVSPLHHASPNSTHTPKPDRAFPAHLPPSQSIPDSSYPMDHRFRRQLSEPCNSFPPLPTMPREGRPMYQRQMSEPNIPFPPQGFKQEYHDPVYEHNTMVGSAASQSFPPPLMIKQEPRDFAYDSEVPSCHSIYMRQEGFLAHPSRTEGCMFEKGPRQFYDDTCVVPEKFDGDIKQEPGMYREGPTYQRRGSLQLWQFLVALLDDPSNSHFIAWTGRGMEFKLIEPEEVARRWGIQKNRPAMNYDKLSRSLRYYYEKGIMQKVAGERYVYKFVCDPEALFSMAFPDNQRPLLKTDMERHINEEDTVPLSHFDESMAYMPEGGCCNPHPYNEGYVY
Summary of the method: as §1

With ATGGCC the binding signal (FLI1) was 1.31 fold enrichment (6-mer frequency, TF over GST control), the binding signal (ELK1) was 1.42 fold enrichment (6-mer frequency, TF over GST control) and the binding signal (GABPA) was 1.45 fold enrichment (6-mer frequency, TF over GST control). The binding signal (ERG) was 1.46 fold enrichment (6-mer frequency, TF over GST control), the binding signal (ELF1) was 1.35 fold enrichment (6-mer frequency, TF over GST control) and the binding signal (EHF) was 1.27 fold enrichment (6-mer frequency, TF over GST control). The binding signal (SPI1) was 1.37 fold enrichment (6-mer frequency, TF over GST control), the binding signal (SPIB) was 1.39 fold enrichment (6-mer frequency, TF over GST control) and the binding signal (ELK3) was 1.24 fold enrichment (6-mer frequency, TF over GST control). The binding signal (FEV) was 1.45 fold enrichment (6-mer frequency, TF over GST control), the binding signal (ETV5) was 1.42 fold enrichment (6-mer frequency, TF over GST control) and the binding signal (HSF1) was 1.23 fold enrichment (6-mer frequency, TF over GST control). For the same sequence, the binding signal (SPIC) was 1.52 fold enrichment (6-mer frequency, TF over GST control), the binding signal (ELF4) was 1.44 fold enrichment (6-mer frequency, TF over GST control) and the binding signal (ELK4) was 1.48 fold enrichment (6-mer frequency, TF over GST control). For the same sequence, the binding signal (ETV2) was 1.41 fold enrichment (6-mer frequency, TF over GST control), the binding signal (ELF3) was 1.5 fold enrichment (6-mer frequency, TF over GST control) and the binding signal (CRX) was 1.08 fold enrichment (6-mer frequency, TF over GST control). The binding signal (ETV1) was 1.38 fold enrichment (6-mer frequency, TF over GST control).
